GDH-TPI counter: inhibits GDH-TPI coupling enzymes, artifact for Mtb FBA screen | GDH-TPI coupled enzyme counterscreen, NADH absorbance | inhibition, % at 4.8 µM | hit rate 1.2% among 360,000;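 further: 0% = DMSO wells and 100% = wells lacking the enzyme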
CCHFV vOTU inh: blocks the CCHF virus ovarian tumor domain protease. CCHFV vOTU protease, Pep-AMC fluorescence. inhibition, % at 11.5 µM. hit rate 0.55% among 370,000; further: 0% = vehicle wells with enzyme and 100% = no enzyme wells
Mtb FBA inh: Mtb fructose-bisphosphate aldolase inhibition | P9WQA3 | purified M. tuberculosis FBA, fluorescence read-out | inhibition, % at 1 µM | hit rate 2.3% among 360,000; in the data active means inhibition above about 27%;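 further: 0% = vehicle and 100% = reference inhibitor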
RecA intein inh: Mtb RecA intein splicing inhibition; P9WHJ3; cell-free RecA intein splicing, fluorescence; inhibition, % (no concentration beside the values); hit rate 0.75% among 290,000; in the data active means inhibition above about 30%;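 further: 0% = vehicle wells and 100% = reference inhibitor control wells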
Target sequence (P9WHJ3 whole entry, looked up): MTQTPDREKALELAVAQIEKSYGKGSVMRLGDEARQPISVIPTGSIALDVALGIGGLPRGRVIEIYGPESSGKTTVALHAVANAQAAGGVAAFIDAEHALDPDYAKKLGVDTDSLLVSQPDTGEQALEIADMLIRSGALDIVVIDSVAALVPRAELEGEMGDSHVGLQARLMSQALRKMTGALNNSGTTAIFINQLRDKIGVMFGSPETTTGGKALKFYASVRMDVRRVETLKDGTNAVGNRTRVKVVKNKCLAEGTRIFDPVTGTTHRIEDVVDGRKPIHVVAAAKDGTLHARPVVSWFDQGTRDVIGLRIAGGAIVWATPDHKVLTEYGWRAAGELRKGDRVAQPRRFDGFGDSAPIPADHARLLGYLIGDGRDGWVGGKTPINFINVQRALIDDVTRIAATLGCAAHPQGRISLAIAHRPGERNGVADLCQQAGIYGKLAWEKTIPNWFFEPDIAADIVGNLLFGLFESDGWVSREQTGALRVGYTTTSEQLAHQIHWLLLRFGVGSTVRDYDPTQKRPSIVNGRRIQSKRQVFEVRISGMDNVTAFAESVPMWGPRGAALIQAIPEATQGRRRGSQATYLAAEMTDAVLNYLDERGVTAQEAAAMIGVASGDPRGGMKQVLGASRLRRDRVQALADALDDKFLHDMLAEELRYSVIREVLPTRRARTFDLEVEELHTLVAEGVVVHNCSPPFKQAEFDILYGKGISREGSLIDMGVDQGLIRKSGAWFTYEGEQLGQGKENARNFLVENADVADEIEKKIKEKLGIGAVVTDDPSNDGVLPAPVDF
Starred values were filed as active, the others as inactive; i = inactive; . = no result shown; + = active, no number. The list is not random: actives were taken first. Their share in the collection is about 4.2%. Unless noted, no stated cut-off is given here; in the data, active means inhibition above about 30%; inactive means the rest.

SMILES	GDH-TPI counter	CCHFV vOTU inh	Mtb FBA inh	RecA intein inh
CCCc1nnc(NC(=O)CCC(=O)NC2CCCC2)s1	2	15	0	0
CCCN(CC(=O)Nc1ccccc1OC)C(=O)CCNC(=O)c1ccccc1OC	-6	-12	0	-7
O=C(CCCn1c(=S)[nH]c2cc3c(cc2c1=O)OCO3)N1CCN(c2ccc(Cl)cc2)CC1	2	0	-2	1
Nc1nc(SCC(=O)N2CCCCC2)[nH]c(=O)c1NC(=O)c1ccccc1F	13	-4	0	-3
Cc1cc2[nH]c(=O)c(=O)[nH]c2cc1S(=O)(=O)NCc1ccc(Cl)cc1	24	.	48*	2
Cc1ccc(CNC(=O)C2CCCN(S(=O)(=O)c3c(C)noc3/C=C/N(C)C)C2)cc1 (centres undefined)	52*	20	2	0
Cc1cc(C)c(NC(=O)C2CCCN(S(=O)(=O)c3c(C)noc3/C=C/N(C)C)C2)c(C)c1 (centres undefined)	34*	17	-2	-4
Cc1ccc(CS(=O)(=O)c2ncc(Cl)c(C(=O)Nc3ccc(OC(F)F)cc3)n2)cc1	7	21	3	14
Cc1ccc(S(=O)(=O)Oc2ccccc2)cc1	-11	-4	1	.
COc1ccc(-c2ccc(C#N)c(SCC(=O)NCCc3ccccc3)n2)cc1OC	13	.	152*	7
Cc1ccc(S(=O)(=O)c2c(C)cc(-c3ccccc3)[nH]c2=O)cc1	28	-11	81*	1
Cc1cccc(C2=NN(c3ccc(Br)cc3)[C@@H](C(=O)N3CCOC3=O)[C@@H]2c2ccc(Cl)cc2)c1	1	.	70*	.
CCOc1ccc(S(=O)(=O)NCC2CCCO2)c2ccccc12 (centres undefined)	-6	2	0	1
O=C(CNC(=O)c1cccs1)Nc1ncccc1O	-4	4	1	-1
CCCCn1c(-c2ccccc2C)nc2cc3[nH]c(=O)c(C(C)C)nc3cc21	7	-5	27	10
COC(=O)CCCCCN1C(=O)/C(=C\c2ccncc2)SC1=S	15	-10	8	34*
Cn1c2ccccc2c2cc(C(=O)NNS(=O)(=O)c3ccc(F)cc3)sc21	34*	3	23	7
O=C(C[C@H]1C[C@@H]2c3cc(NC(=O)c4ccc5c(c4)OCO5)ccc3O[C@@H]2[C@H](CO)O1)NCc1cc(F)ccc1F	-4	-3	0	.
CC(C)CN1Cc2cc(-c3cccc(F)c3)ccc2-n2nncc2C1	.	10	9	.
CCc1ccc2oc(-c3ccc(OC)cc3)cc(=Nc3c(C)n(C)n(-c4ccccc4)c3=O)c2c1	20	-138	+	3
COC(=O)C1=C(C)NC(C)=C(C(=O)OC)C1C(=O)OCC(=O)c1ccc(Br)cc1	12	-1	0	.
COc1ccccc1OCc1nnc(SCC(=O)Nc2nnc(C3CC3)s2)n1C	-1	5	175*	-1
COc1ccc(-c2ccnc3ncnn23)cc1	13	-232	+	1
COc1cc2c(cc1OC)-c1nc3ccccc3c(=O)n1C(C)(C)C2	39*	4	5	3
COC(=O)c1sccc1-c1ccc(/C=N/OC(=O)c2ccccc2)o1	31*	11	14	2
SMILES	GDH-TPI counter	CCHFV vOTU inh	Mtb FBA inh	RecA intein inh
C=CCNc1nc2ccccc2nc1NS(=O)(=O)c1cccs1	27	16	4	-2
COc1cc(/C=N/NC(=S)Nc2cccc(C(=O)O)c2)cc(OC)c1OC	41*	1	-1	6
COc1ccc(N2CCN(CCNS(=O)(=O)c3cccs3)CC2)cc1	.	-5	.	.
Cc1n[nH]c(=O)c2c(NC(=O)CSc3ccccc3Cl)oc(C)c12	-6	0	0	-2
CN1CCc2c(sc3c2C(=O)NC(/C=C/c2ccco2)N3)C1 (centres undefined)	37*	-13	0	-3
Cc1cc(N2CCN(C)CC2)nc2ccc(NC(=S)NC3CC3)cc12	35*	-5	12	5
COc1ccc(/C=N/n2c(N)c(S(=O)(=O)c3cccs3)c3nc4ccccc4nc32)cc1OC	11	-9	3	-5
O=C(O)c1ccc(/C=C2\SC(=S)N(Nc3ccccc3)C2=O)cc1	34*	15	-1	-4
CC(=O)c1ccc(NC(=S)NNC(=O)c2ccncc2)cc1	32*	8	1	1
Cc1cc(N)n(-c2ccc(Cl)cc2)n1	5	7	-5	0
O=C(Nc1ccc(OC(F)(F)F)cc1)Nc1c(-c2ccc(F)cc2)nc2ncccn12	.	-1	.	.
O=C(Nc1ccccn1)c1sc2cccc(F)c2c1Cl	-4	20	1	-4
N#CCc1ccc(-c2cccc3nccn23)cc1	8	-126	+	.
O=C(CNC(=O)c1cccc(OC(F)F)c1)OCc1cc(=O)n2cc(Br)ccc2n1	31*	-1	1	-2
Oc1ccc2ccccc2c1C=Nn1c(-c2n[nH]c3c2CCC3)n[nH]c1=S	.	8	.	.

Assay outcomes deposited in PubChem BioAssay by several laboratories.
